Values joined by “and” are separate entries in the source; they are usually repeats but may differ in a detail not shown here. Identical values can stand only once. Inconclusive results are not listed. Active and inactive are the calls of the source. Unless noted, the call rests on the fitted dose curve; in most records, active means well fitted curve in the direction sought with a large enough effect in the repeat runs; inconclusive means weak or mixed curves; inactive means no such curve, though single readings can be large; an effect the other way counts as inactive or inconclusive.
Experiments:
[1] = qHTS assay for small molecule agonists of the p53 signaling pathway (AID 651631; calls by dose curve; further: nearly all actives have a fitted effect of over 15% in size)
How it was run: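 Agonist mode screen using a stably integrated beta-lactamase gene under p53 response elements in HCT-116 cells. Compound exposure lasts 16 h at 37 °C; fluorescence intensity is measured following 2 h FRET substrate loading.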

[2] = qHTS assay for small molecules that induce genotoxicity in human embryonic kidney cells expressing luciferase-tagged ATAD5 (AID 651632); further: nearly all actives have a fitted effect of over 15% in size; further: potency means the concentration at half of the fitted maximal effect
How it was run: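 Cells were seeded at 2,000 per well, dosed with compound, and incubated 16 hr at 37C in 5% CO2. Luciferase activity was then quantified after a 30 min room-temperature incubation with Amplite.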

[3] = qHTS assay for small molecule agonists of the p53 signaling pathway - cell viability (AID 651633; calls by dose curve;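 further: p53RE-bla HCT reporter cells with a stable beta-lactamase p53 reporter; series mostly up to about 83 µM; nearly all actives have a fitted effect of over 30% in size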)
How it was run: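 p53RE-bla cells were treated with compound for 16 hours at 37 C. Cytotoxicity was then measured as CellTiter-Glo luminescence after 30 min at room temperature.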

[4] = qHTS assay for small molecule disruptors of the mitochondrial membrane potential - cell viability (AID 720634; calls by dose curve;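 further: human HepG2 liver cancer cells; series mostly up to about 83 µM; nearly all actives have a fitted effect of over 20% in size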)
How it was run: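 Cytotoxicity was measured by ATP quantitation in HepG2 wells that had first been treated with compound for 1 hr and stained with m-MPI dye; CellTiter-Glo incubation was 30 min at room temperature.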

[5] = qHTS assay for small molecule disruptors of the mitochondrial membrane potential (AID 720635); further: potency means the concentration at half of the fitted maximal effect
How it was run: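 HepG2 cells exposed to compound 1 hr at 37C, then Mito-MPS dye 30 min. Ratio read of aggregate (540/590 nm) versus monomer (490/535 nm) fluorescence.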

[6] = qHTS assay to test for compound auto fluorescence at 535 nm (green) in HepG2 cells (AID 720675)
[7] = qHTS assay to test for compound auto fluorescence at 460 nm (blue) in HEK293 cells (AID 720678)
How it was run: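 Cells were seeded and left to adhere for 4-5 hr at 37C. Compounds were then pin-transferred. After an overnight incubation at 37C under 5% CO2, intrinsic fluorescence at 405/460 nm was measured and referenced to triamterene.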

[8] = qHTS assay to test for compound auto fluorescence at 535 nm (green) in HEK293 cells (AID 720680)
[9] = qHTS assay to test for compound auto fluorescence at 460 nm (blue) in HEK293 cell free culture (AID 720681)
How it was run: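 Compounds were added to cell-free DMEM with 10% FBS and fluorescence read directly. The blue channel used 405 nm excitation and 460 nm emission, with triamterene as the reference fluorophore.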

[10] = qHTS assay to test for compound auto fluorescence at 535 nm (green) in HEK293 cell free culture (AID 720682)
How it was run: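 No cells present: wells hold DMEM supplemented with 10% FBS, into which compound or vehicle is pinned. Green emission is then recorded (485 nm excitation, 535 nm emission) and scaled to fluorescein.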

[11] = qHTS assay to test for compound auto fluorescence at 590 nm (red) in HEK293 cell free culture (AID 720683)
How it was run: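 Cell-free wells of DMEM with 10% FBS received compound, and intrinsic fluorescence was read at excitation/emission 540/590 nm. Values expressed as equivalence to Rose Bengal sodium.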

[12] = qHTS assay to test for compound auto fluorescence at 590 nm (red) in HepG2 cell free culture (AID 720684)
How it was run: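 Rose Bengal sodium served as the reference for red signal. Test compounds were dispensed into serum-containing MEM (10% FBS) without cells, and plates were read at 540/590 nm.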

[13] = qHTS assay to test for compound auto fluorescence at 460 nm (blue) in HepG2 cell free culture (AID 720685)
How it was run: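 Cell-free plates of MEM plus 10% FBS received 23 nL compound or DMSO vehicle; blue-channel (405/460 nm) intensity scored against triamterene as reference fluorophore.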

[14] = qHTS assay to test for compound auto fluorescence at 535 nm (green) in HepG2 cell free culture (AID 720686)
[15] = qHTS assay to test for compound auto fluorescence at 460 nm (blue) in HepG2 cells (AID 720687)
How it was run: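 HepG2 cells in MEM with 10% FBS, attached overnight at 37 C, were exposed to compound or DMSO for 1 hr at 37 C, 5% CO2. Blue fluorescence was read at 405/460 nm, with triamterene as reference fluorophore.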

[16] = biological target: Glucocorticoid receptor (Homo sapiens) (UniProt P04150); assay: qHTS assay to identify small molecule agonists of the glucocorticoid receptor (GR) signaling pathway (AID 720691; active means well fitted activation curve with a large enough effect in the signal ratio in the repeat runs, not every such curve was filed as active; the % refers to the signal ratio)
Sequence of Glucocorticoid receptor (Homo sapiens) (P04150 whole entry, looked up): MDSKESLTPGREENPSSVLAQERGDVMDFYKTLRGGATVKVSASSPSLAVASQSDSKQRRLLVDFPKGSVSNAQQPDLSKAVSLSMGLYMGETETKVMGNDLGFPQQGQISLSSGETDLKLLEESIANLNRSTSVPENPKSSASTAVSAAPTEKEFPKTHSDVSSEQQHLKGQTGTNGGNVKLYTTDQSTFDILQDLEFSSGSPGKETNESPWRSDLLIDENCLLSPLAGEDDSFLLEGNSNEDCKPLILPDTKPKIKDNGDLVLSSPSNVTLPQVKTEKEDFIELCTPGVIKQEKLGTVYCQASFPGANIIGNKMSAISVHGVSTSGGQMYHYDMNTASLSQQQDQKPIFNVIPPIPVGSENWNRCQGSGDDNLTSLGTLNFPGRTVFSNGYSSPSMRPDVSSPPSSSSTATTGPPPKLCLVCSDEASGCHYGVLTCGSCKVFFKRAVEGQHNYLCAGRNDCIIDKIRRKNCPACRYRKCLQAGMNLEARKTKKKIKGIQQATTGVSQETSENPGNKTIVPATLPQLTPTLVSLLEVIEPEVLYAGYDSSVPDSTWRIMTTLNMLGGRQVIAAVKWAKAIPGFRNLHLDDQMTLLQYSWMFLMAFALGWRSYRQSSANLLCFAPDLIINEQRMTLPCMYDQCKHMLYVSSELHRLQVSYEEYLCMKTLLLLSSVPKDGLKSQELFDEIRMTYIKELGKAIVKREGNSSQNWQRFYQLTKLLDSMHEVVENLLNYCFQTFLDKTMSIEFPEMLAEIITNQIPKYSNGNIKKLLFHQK
How it was run: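 Steps: seed GR-bla HeLa cells, incubate 4 h at 37 C/5% CO2; pin-transfer DMSO-dissolved compounds; incubate 18 h at 37 C; add LiveBLAzer B/G FRET substrate; after 2 h at room temperature, measure fluorescence.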

[17] = biological target: Glucocorticoid receptor (Homo sapiens) (UniProt P04150); assay: qHTS assay to identify small molecule antagonists of the glucocorticoid receptor (GR) signaling pathway (AID 720692; active means well fitted inhibition curve with a large enough effect in the signal ratio in the repeat runs, not every such curve was filed as active; the % refers to the signal ratio)
How it was run: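 Antagonism was scored as loss of dexamethasone-driven (5 nM final) reporter signal in HeLa cells bearing a glucocorticoid response element–beta-lactamase construct, after 18 h compound exposure at 37 C and 2 h FRET substrate loading.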

[18] = qHTS assay for small molecules that induce genotoxicity in human embryonic kidney cells expressing luciferase-tagged ATAD5 - cell viability (AID 651634; calls by dose curve; further: nearly all actives have a fitted effect of over 25% in size)
How it was run: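 Cells (HEK293T, luciferase-tagged ATAD5) are seeded at 2,000 per well, dosed with compound or DMSO vehicle, and incubated 15.5 hr at 37C and 5% CO2. CellTiter-Fluor is added for 30 min before fluorescence is measured.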

[19] = qHTS assay to test for compound auto fluorescence at 590 nm (red) in HepG2 cells (AID 720674)
How it was run: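 Seeding: 2,000 HepG2 cells/well, MEM/10% FBS, overnight 37 C. Dosing: compound vs DMSO. Incubation: 1 hr, 37 C, 5% CO2. Read: fluorescence 540 ex/590 em, Rose Bengal sodium as red reference.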

[20] = qHTS assay to test for compound auto fluorescence at 590 nm (red) in HEK293 cells (AID 720679)
How it was run: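 Each well held 2,000 HEK293 cells in medium containing 10% dialyzed FBS. Following 4-5 hr attachment at 37C, 23 nL test compound or DMSO was added; plates sat overnight, and red fluorescence (540/590nm) was recorded.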
On the % scale 0 is the no-effect control and ±100 the full control effect.

CC(=O)Nc1ccccc1C
inactive: Potency [1] | Potency [2] | Potency [3] | Potency [4] | Potency [5] | outcome [6] | Potency [7] | outcome [8] | Potency [9] | outcome [10] | outcome [11] | outcome [12] | Potency [13] | outcome [14] | Potency [15] | Potency [16] | Potency [17]

CCC(C)=O
inactive: Potency [1] | Potency [2] | Potency [3] | Potency [18] | outcome [6] | Potency [9] | outcome [10] | outcome [11] | outcome [12] | outcome [14] | Potency [15] | Potency [16]

Cc1oncc1C(=O)Nc1ccc(C(F)(F)F)cc1
inactive: Potency [1] | Potency [3] | Potency [18] | outcome [19] | outcome [6] | outcome [20] | outcome [8] | Potency [9] | outcome [10] | outcome [11] | outcome [12] | Potency [13] | outcome [14] | Potency [16] | Potency [17]
active: Potency [2] 5.07 µM and 2.73 µM | Potency [5] 10.1 µM and 7.7 µM

CN1CCN(c2c(F)cc3c(=O)c(C(=O)O)cn4c3c2OCN4C)CC1
inactive: Potency [1] | Potency [2] | Potency [3] | Potency [18] | outcome [19] | outcome [6] | Potency [7] | Potency [9] | outcome [10] | outcome [11] | outcome [12] | Potency [13] | outcome [14] | Potency [15] | Potency [16] | Potency [17]

O=C(CCCN1CCC(O)(c2ccc(Br)cc2)CC1)c1ccc(F)cc1
inactive: Potency [1] | Potency [2] | Potency [3] | Potency [18] | fluorescence, relative to Rose Bengal [19] 0.666% [at 18.6 µM] | fluorescence, % of triamterene [7] -0.176% [at 18.6 µM] | fluorescence, % of fluorescent control [20] -0.139% [at 18.6 µM] | fluorescence, % of fluorescent control [9] 0.0856% [at 18.6 µM] | activity change [10] 0.0165% [at 18.6 µM] | fluorescence, % of fluorescent control [11] 0.118% [at 18.6 µM] | fluorescence, % of Rose Bengal [12] -0.294% [at 18.6 µM] | fluorescence, % of fluorescent control [13] 0.0015% [at 18.6 µM] | fluorescence, % of fluorescein control [14] -0.0224% [at 18.6 µM] | Potency [16] | Potency [17]

From PubChem BioAssay (Tox21)
